# RBX1-CUL1 inh = blocks human RBX1-Cullin-1 di-ubiquitin formation; P62877+Q13616; in vitro K48 di-Ub FRET, acceptor:donor ratio, 45 min; inhibition, % at 10 µM; hit rate 0.6% among 140,000; AID 1347404; in the data active = inhibition above about 25%
# Active calls of the source: *. This is one part of a sample in which hits are shown more often than they occur.
SMILES,RBX1-CUL1 inh
O=C1NN(c2ccccc2)C(=O)/C1=C/c1cc(Cl)ccc1OCc1ccc(Cl)cc1,41*
Cc1ccc(NS(=O)(=O)c2ccccc2)c(O)c1,11
CC1CCCN(S(=O)(=O)c2ccc(NC(=O)c3ccncc3)cc2)C1 (stereo not given),5
COc1ccc2nc(SCC(=O)N3CCc4ccccc4C3)nc(C)c2c1,3
Nc1ncc(CN2CCC(CO)(CCCc3ccccc3)CC2)cn1,-20
CCOc1cccc(C(=O)N2CCN(C3CCCCC3)CC2)c1,-6
CC(C)CNC(=O)C1CCN(S(=O)(=O)c2ccccc2)CC1,3
Cc1ccc2c(c1)C(=O)C(C(c1ccc(Cl)cc1Cl)C1C(=O)Oc3ccc(C)cc3C1=O)C(=O)O2 (stereo not given),56*
CO[C@H]1[C@H](NC(=O)COc2ccccc2)c2ccccc2C12CCN(Cc1cn(C)nc1C)CC2,-5
COc1ccccc1Oc1ncccc1CNC1CCN(C(C)=O)CC1,-8
Cc1ccc(N=CC2N=C(c3ccco3)OC2=O)cc1 (stereo not given),-4
CCc1ccc(OCCCNC2CCCC2)cc1,-5
CCCCNC(=O)c1ccc(C)c(NS(C)(=O)=O)c1,-11
O=C(COc1ccc(C2CCCCC2)cc1)Nc1ccccc1F,9
O=C(O)COc1ccc(Br)cc1/C=C1\SC(=O)N(c2cccc(Cl)c2)C1=O,51*
CCCCCCCC(=O)Nc1ccc(N(C)C)cc1,-1
COC(=O)c1ccc(/C=c2\sc3n(c2=O)C(c2ccc(Cl)cc2Cl)C2=C(N=3)c3ccccc3CC2)cc1 (stereo not given),-6
COc1ccc(Cl)cc1/C=C1\C(=O)NC(=S)N(c2ccc(C)cc2C)C1=O,1
COc1cc(CO)cc(Br)c1OCC(=O)O,-1
COc1ccc(C2=C(C#N)C(=S)N=C(C3CC3)C2)cc1,-1
O=C(Nc1ccccc1C(=O)O)c1cc2ccccc2o1,-2
CC1=NN(c2ccc(F)cc2)C(=O)C1C=Nc1cccc2ccccc12 (stereo not given),-8
Cc1ccc(S(=O)(=O)Nc2cccc(C(=O)NC3CC3)c2C)cc1,7
CCc1cc2c(cc1OC(C)=O)C(=O)c1ccccc1C2=O,10
COCC(=O)N(C)C(Cc1ccc(F)cc1)C1CCN(C(=O)CCc2ccccc2OC)CC1 (stereo not given),-7
SMILES,RBX1-CUL1 inh
Cc1nc(C)c(C(=O)NC(C)c2cnn(-c3ccccn3)c2C)s1 (stereo not given),-6
CCOC(=O)c1c2c(n(C)c1CNC(C)C)C(=O)C(=O)c1ccc(Br)cc1-2,98*
COC1=CC(=Cc2c(N)n3nc(-c4ccccc4Cl)sc3nc2=O)C=CC1=O,60*
Cc1nc2c(nc1Cl)c(=O)n(C)c(=O)n2C,-5
COc1ccccc1-c1nnc2sc(/C=C/c3ccco3)nn12,20
O=C1c2ccccc2C(=O)N1CSC(=S)N/N=C/c1ccccc1,0
COc1ccc2c(=O)c(=O)c2c1,72*
CN1CCN(c2cc3ccccc3c(=O)c3ccccc23)CC1,-3
O=C1C(=O)N(c2cccc(C(F)(F)F)c2)C(c2ccc(F)cc2)C1C(=O)c1ccc(Br)cc1 (stereo not given),-11
Cc1cc(/C=C2\C(=O)NC(=S)N(c3ccc(Cl)cc3)C2=O)c(C)n1-c1ccc(Cl)cc1,-3
COc1ccc(/C=C2\N=C(SCC(=O)Nc3ccc(C)cc3)N(c3ccccc3)C2=O)cc1OC,12
COc1cc(N2CCCC2)c(OC)cc1C=C1C(=O)c2ccccc2C1=O,48*
O=C1C(=O)c2c(C(=O)c3ccccc3)coc2C(Cl)=C1Cl,89*
Cc1c(C(=O)O)cccc1-c1ccc(/C=C2/SC(=O)N(Cc3cc4c(cc3Cl)OCO4)C2=O)o1,6
CC(C)c1ccc(/C=C2\SC(=O)N(Cc3ccc(F)cc3)C2=O)cc1,5
CCCOc1ccc(CN2C(=O)NC(=O)/C(=C\c3cc(Br)c(OCC(=O)O)c(OC)c3)C2=O)cc1OC,-4
Fc1ccc2c(c1)sc1c(Cl)nc3ccc(F)cc3c12,-7
O=C(CN1C(=O)S/C(=C/c2ccc(O)c(Br)c2)C1=O)Nc1cccc2ccccc12,4
OCC1(Cc2cccc(C(F)(F)F)c2)CCN(Cc2ccccn2)CC1,-1
O=C1C2ON(c3ccccc3)C(c3ccc(Cl)cc3Cl)C2C(=O)N1c1ccccc1 (stereo not given),-3
Clc1c2ccccc2nc2c1cc1c3c(cccc32)CC1,1
Fc1ccc(-c2nn3c(-c4ccco4)nnc3s2)cc1,0
Cc1ccc2occ(/C=N\NC(=O)COc3ccccc3-c3ccnn3-c3ccccc3)c(=O)c2c1,3
COc1cc(/C=C2/C(=O)N(c3ccc(Cl)c(Cl)c3)N=C2C)cc(OC)c1O,2
O=C(O)CSc1nnc2c(n1)OC(c1ccc(Cl)cc1)Nc1ccccc1-2 (stereo not given),-6
CC(=O)c1c(C)oc2c1cc(NS(=O)(=O)c1ccc(Br)cc1)c1ccccc12,3
O=C(O)c1cccc(-c2ccc(-c3nc4sc5c(c4c(=O)[nH]3)CCCC5)o2)c1,97*
